Screens: PubChem BioAssay, National Center for Advancing Translational Sciences (NCATS)
The list is not random: actives were taken first. Their share in the collection is about 7.2%.
HCV inh: qHTS Assay for Inhibitors of Hepatitis C Virus (HCV); Huh7.5.1 HCVcc-Cre infection, luciferase reporter, 44 h; Potency, µM (top dose mostly 41.8 µM), for the others: at the highest dose activity change, negative = inhibition, most hits filed as inhibitors; 3.4% of 340,000 active; AID 651820, 2012
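Cells (1,000/well) were plated 4 h before compound, then infected with HCVcc-Cre virus (~0.5 moi). After 44 h further culture, infection was read as luciferase luminescence following a 15 min substrate incubation at room temperature.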
FMDV inh: High Throughput Screening for Foot and Mouth Disease Virus Antivirals; 1.2% of 410,000 active; AID 1159524, 2015; Potency, µM (series often up to 57.9 µM), for inactives: at the highest dose activity change, negative = inhibition, hits mostly inhibitors; FMDV antiviral cell-based qHTS; calls by dose curve; tested in HEK293T cells; also: read-out not given here; nearly all actives have a fitted effect of over 45% in size
Sm TGR block: qHTS Assay for the Inhibitors of Schistosoma Mansoni Peroxiredoxins | Schistosoma mansoni thioredoxin glutathione reductase (TGR), Q962Y6 | purified TGR, DTNB reduction, TNB absorbance 405 nm | Potency, µM (doses to about 114 µM), for inactives: at the top dose activity change, negative = inhibition, actives largely listed as inhibitors | 3% of 360,000 active | AID 485364, 2010; also: nearly all actives have a fitted effect of over 60% in size
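Kinetic colorimetric format: TGR-catalysed, NADPH-driven DTNB reduction monitored via TNB absorbance. Enzyme dispensed at 20 nM; compound exposure 15 min at room temperature before reaction start.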
RE007 growth inh: qHTS Assay for Inhibitors of the HIV-1 protein Vpr; 0.21% of 360,000 active; S. pombe RE007 Vpr strain, BacTiter-Glo ATP luminescence, 24 h; Potency, µM (doses to about 92.2 µM), for the others: top-dose activity change, negative = less growth, most hits filed as inhibitors; AID 651644, 2012; active = well fitted falling curve with a large enough effect; inconclusive = small, poorly fitted or top-dose-only effect; inactive = no such curve, though single readings can be large or run the other way; also: nearly all actives have a fitted effect of over 50% in size
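Fission yeast RE007 carrying one integrated HIV-1 vpr copy, seeded at OD 0.01 in PMG+AL medium with 23 nL pinned compound. Grown 24 h at 30 degrees; viability read by BacTiter-Glo luminescence after 5 min.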
Lassa entry inh: qHTS for Inhibitors of binding or entry into cells for Lassa Virus; Potency, µM (series often up to 37.9 µM), for inactives: at the top dose activity change, negative = inhibition, usual class: inhibitors; 1.2% of 300,000 active; Lassa virus pseudotype entry inhibition, cell reporter; calls by dose curve; tested in HEK293 cells; also: nearly all actives have a fitted effect of over 50% in size
MARV entry inh: qHTS for inhibitors of binding or entry into cells for Marburg Virus | Marburg virus pseudotyped entry inhibition, cell reporter | 1.8% of 300,000 active | Potency, µM (top dose mostly 37.8 µM), for inactives: top-dose activity change, negative = inhibition, usual class: inhibitors; calls by dose curve; tested in HEK293 cells
* = called active by the depositor; u = inconclusive; x = no result given; ! = not active in a repeat; [ ] = another dose, or the depositor's remark. Unless noted, calls follow the shape of the dose curve; as a rule, active = well fitted curve in the direction sought with a large enough effect; inconclusive = small, poorly fitted or top-dose-only effect, or another doubt; inactive = no such curve, though single readings can be large; an effect the other way counts as inactive or inconclusive. % is scaled to controls: 0 for no effect and ±100 for the full control effect; potency is read from the fitted curve at half-maximal effect.

SMILES	HCV inh	FMDV inh	Sm TGR block	RE007 growth inh	Lassa entry inh	MARV entry inh
Cc1ccc(NC(=O)CCS(=O)(=O)c2ccc(Br)cc2)nc1	8%	-14%	16µM*	-15%	0%	-11%
CCOC(=O)c1ccc(N=c2sc(C(=O)OC)cc(=O)n2-c2ccc(C(=O)OCC)cc2)cc1	10µM*	20µM*	9%	-2%	-14%	-12%
Cc1ccc(C=CC2=C[C@]3(C)C[C@]2(C)[C@H](c2ccc(C)cc2)CC3=O)cc1	x	x	x	x	x	-4%[14.2 µM]
C=CCNCCCCOc1cccc(Br)c1	-20%	-11%	-1%	-12%	-2%	13µM*
CCOC(=O)c1c(-c2cccs2)csc1NC(=O)CN(CC)CC	11µM*	-24%	-1%	-5%[3.69 µM]	u	u
C#CCCCON=C1C[C@@H](O)[C@H](O)[C@H]2[C@@H]3C(=O)N(Cc4ccc5c(c4)OCO5)C(=O)[C@@H]3CC[C@@H]12	x	x	x	x	x	-7%[14.2 µM]
CSc1ccc(CCNC(=O)Cn2ncc3c(=O)oc4ccc(C)cc4c32)cc1	x	u	2%	x	-7%[46.1 µM]	13%[46.1 µM]
Cc1noc(C)c1C(=O)N1CCC2(CC1)CN(c1ccccc1)C2	x	-17%	x	x	x	x
CN[C@H]1C[C@@H](N)[C@H](O)[C@@H](O[C@@H]2O[C@H](CO)[C@H](O)[C@@H]3OC4(O[C@H]23)O[C@H](C(N)CO)[C@H](O)[C@H](O)[C@H]4O)[C@@H]1O (some centres not stated)	x	9%	x	x	x	x
Clc1ccc(N=NN2CCOCC2)cc1	5%	30%	6%	11%	2%	2%[46.1 µM]
O=C(c1ccc(S(=O)(=O)Cc2ccccc2Cl)c([N+](=O)[O-])c1)N1CCOCC1	-13%	u	11µM*	1%	u	u
O=C(CSCc1cnn(-c2ccccc2)c1-n1cccc1)NCc1cccc(Cl)c1	x	-8%	4%	x	2%[46.1 µM]	9%[46.1 µM]
Cc1c(Cl)cccc1NC(=O)CSc1nc(=O)n(Cc2ccccn2)c2c1CCC2	x	-9%	13%	x	14%[46.1 µM]	x
COc1ccc(OC)c(CCNC(=O)c2cc3cccc4c3n2CCS4)c1	x	4.5µM*	3%	x	-25%[46.1 µM]	x
CC(C)OC(=O)[C@H](C)NC(=O)N1CCc2nc(COc3ccccc3)c3c(c2C1)CO[C@@H](C)C3	x	x	x	x	x	-36%[14.2 µM]
COCc1cc(=O)n2[nH]c(-c3ccco3)cc2n1	24%	43%	-11%	1%	17%[46.1 µM]	u
CCOC(=O)C1CCN(c2c([N+](=O)[O-])c(C(Cl)Cl)nn2-c2ccccc2)CC1	-25%	x	-9%	62%	9.2µM*	-13%
Cc1ccc(-c2cc3onc(-c4ccccc4)c3c(=O)n2C)cc1	-10%	18µM*	-1%	19%	x	x
COc1ccc(CCNCC2C(Oc3ccc(Cl)cc3)C(=O)N2c2ccccc2C)cc1OC (configuration not stated)	u	u	2%	8%	5%[46.1 µM]	11µM*
COC(CN(C(=O)CCl)C(C(=O)NC1CCCC(C)C1C)c1ccc(C)cc1)OC (configuration not stated)	u	u	40µM*	-11%	u	u
COC(=O)c1c(OCc2cccnc2)cc(=O)n2c1CCN(C(=O)c1cccc(N(C)C)c1)CC2	x	9%	x	x	x	x
CCOc1ccc(S(=O)(=O)N2CCN(C(=O)c3ccc(-n4cncn4)c([N+](=O)[O-])c3)CC2)cc1	11µM*	-17%	8%	9%	-17%	-4%
O=C(CNC(=O)c1ccco1)OCc1cccc(Cl)c1	7%	-10%	45µM*	24%	-3%	10%
O=S(=O)(c1ccc2c(c1)OCCO2)N1CCN(c2ncnc3sccc23)CC1	1µM*	u	-6%	13%	u	u
COc1ccc(NC(=O)CCOc2ccccc2C)cc1S(=O)(=O)N1CCCCC1	11µM*	u	0%	2%	u	u
SMILES	HCV inh	FMDV inh	Sm TGR block	RE007 growth inh	Lassa entry inh	MARV entry inh
Cc1ccc(NC(=O)C2C3C=CC(O3)C2C(=O)O)cc1C (configuration not stated)	23%	12%	-31%	-18%	8%[46.1 µM]	0%[46.1 µM]
CCOc1ccc(CN2CCN(C3CCC3)CC2CCO)cc1 (configuration not stated)	-2%	3%	13µM*	7%	-8%[46.1 µM]	2%[46.1 µM]
CC1CCN(CCCNC(=O)c2ccc3c(=O)n(CCc4ccccc4)c(=O)[nH]c3c2)CC1	8.9µM*	16%	-6%	-5%	8%	u
COc1ccc(-c2cc(=O)c3cc(O)ccc3o2)cc1	5.6µM*	22%	7%	-1%	x	x
O=C(CN1C(=O)COc2ccccc21)NCCN1CCC(Cc2ccccc2)CC1	22µM*	-5%	1%	0%	-13%	-24%
CC(C)(C)n1nnnc1C(c1ccccc1)N1CCc2ccccc2C1 (configuration not stated)	12%	-23%	35µM*	12%	7%	u
Cn1c2ccccc2c(=O)c2c(=O)n(Cc3ccco3)c(-c3ccc(Cl)cc3Cl)nc21	x	x	14µM*	x	x	x
CSc1nc(O)c(C(c2ccc(C)cc2)c2c(O)nc(SC)[nH]c2=O)c(=O)[nH]1	6%	-11%	45µM*	-8%	x	x
COn1c2c(c3c4nonc4ccc31)CCCC2	u	x	28µM*	-16%	u	2%
O=C(O)c1cc(N/N=C/C(Cl)=C/c2ccccc2)ccc1Cl	24%	-91%	35µM*	-9%	u	u
O=C(Nc1ccc2nc3n(c(=O)c2c1)CCCC3)c1cccc([N+](=O)[O-])c1	u	1%	-10%	2%	12%	6%
COc1ccc([C@]23Cc4cc(OC)c(OC)cc4C(O2)c2c(c4ccccc4oc2=O)O3)cc1	x	x	4µM*	x	x	x
O=C(NCCC1=CCCCC1)C1CCN(C(=O)N2CCOc3ccc(Cl)cc32)CC1	x	-16%	4%	x	-13%[46.1 µM]	x
CC1=C(C(=O)OCc2ccc3c(c2)OCO3)C(c2cccc([N+](=O)[O-])c2)NC(=O)N1 (configuration not stated)	11µM*	-23%	0%	-6%	x	x
